# According to PubChem BioAssay AID1159580 (chemical genetic matrix, 2015):
# About 2,000 (36%) of roughly 5,500 compounds were called active. Roughly 18% stayed inconclusive and do not appear here. The list shows a part of the results. A number with no mark means an inactive call. Cut-off read from the data, not from the text of the source: active = normalized growth mostly below about 0.91 (no sharp cut-off); inconclusive = no clear call, values can overlap the other calls; inactive = mostly above about 0.92.
# Assay: chemical genetic growth profiling, strain panel (AID 1159580);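 note: tested at 20 µM; growth read once vehicle control cultures reached saturation at 30 °C; 1 = growth at the plate median or of vehicle wells; lower values mean less growth of the strain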
# Settings: S. cerevisiae deletion strains, growth OD
# [1] = locus YAR019C, strain CDC15, hits give low values
# [2] = locus YBL105C, strain PKC1, hits give low values
# [3] = locus YBR135W, strain CKS1, hits give low values
# [4] = locus YBR136W, strain MEC1, hits give low values
# [5] = locus YBR160W, strain CDC28, hits give low values
# [6] = locus YDL017W, strain CDC7, hits give low values
# [7] = locus YDL028C, strain MPS1, hits give low values
# [8] = locus YDL101C, strain DUN1, hits give low values
# [9] = locus YDL108W, strain KIN28, hits give low values
# [10] = locus YDL132W, strain cdc53, hits give low values
# [11] = locus YDL214C, strain PRR2, hits give low values
# [12] = locus YDR052C, strain DBF4, hits give low values
# [13] = locus YDR054C, strain cdc34, hits give low values
# [14] = locus YDR226W, strain ADK1, hits give low values
# [15] = locus YDR477W, strain SNF1, hits give low values
# [16] = locus YER123W, strain YCK3, hits give low values
# [17] = locus YER133W, strain GLC7, hits give low values
# [18] = locus YFL009W, strain cdc4, hits give low values
# [19] = locus YFL029C, strain CAK1, hits give low values
# [20] = locus YFR003C, strain YPI1, hits give low values
# [21] = locus YFR019W, strain FAB1, hits give low values
# [22] = locus YGR040W, strain KSS1, hits give low values
# [23] = locus YGR052W, strain FMP48, hits give low values
# [24] = locus YGR092W, strain DBF2, hits give low values
# [25] = locus YHR030C, strain SLT2, hits give low values
# [26] = locus YHR079C, strain IRE1, hits give low values
# [27] = locus YHR082C, strain KSP1, hits give low values
# [28] = locus YHR205W, strain SCH9, hits give low values
# [29] = locus YIL147C, strain SLN1, hits give low values
# [30] = locus YJL095W, strain BCK1, hits give low values
# [31] = locus YJL128C, strain PBS2, hits give low values
# [32] = locus YJL157C, strain FAR1, hits give low values
# [33] = locus YJR016C, strain ILV3, hits give low values
# [34] = locus YJR066W, strain TOR1 (second series), hits give low values
# [35] = locus YJR066W, strain TOR1, hits give low values
# [36] = locus YKL048C, strain ELM1, hits give low values
# [37] = locus YKL067W, strain YNK1, hits give low values
# [38] = locus YKL101W, strain HSL1, hits give low values
# [39] = locus YKL193C, strain SDS22, hits give low values
# [40] = locus YKL203C, strain TOR2, hits give low values
# [41] = locus YLR113W, strain HOG1, hits give low values
# [42] = locus YLR133W, strain CKI1, hits give low values
# [43] = locus YLR403W, strain SFP1, hits give low values
# [44] = locus YML070W, strain DAK1, hits give low values
# [45] = locus YMR001C, strain CDC5, hits give low values
# [46] = locus YMR205C, strain PFK2 (second series), hits give low values
# [47] = locus YMR277W, strain FCP1, hits give low values
# [48] = locus YNL006W, strain LST8, hits give low values
# [49] = locus YNL020C, strain ARK1, hits give low values
# [50] = locus YNL161W, strain CBK1, hits give low values
# [51] = locus YNL183C, strain NPR1, hits give low values
# [52] = locus YNL207W, strain RIO2, hits give low values
# [53] = locus YNL222W, strain SSU72, hits give low values
# [54] = locus YNL307C, strain MCK1 (second series), hits give low values
# [55] = locus YOL078W, strain AVO1, hits give low values
# [56] = locus YOL136C, strain PFK27, hits give low values
# [57] = locus YOR061W, strain CKA2, hits give low values
# [58] = locus YOR119C, strain RIO1, hits give low values
# [59] = locus YOR231W, strain MKK1, hits give low values
# [60] = locus YOR329C, strain SCD5, hits give low values
# [61] = locus YPL031C, strain PHO85, hits give low values
# [62] = locus YPL153C, strain RAD53, hits give low values
# [63] = locus YPL204W, strain HRR25, hits give low values
# [64] = locus YPL209C, strain IPL1, hits give low values
# [65] = locus YPL256C, strain CLN2, hits give low values
# [66] = locus YPR025C, strain CCL1, hits give low values
# [67] = locus YPR111W, strain DBF20, hits give low values
# [68] = strain NNK1, hits give low values
# [69] = strain TSCII, hits give low values
# [70] = locus YAL013W, strain DEP1, hits give low values
# [71] = locus YDR150W, strain NUM1, hits give low values
# [72] = locus YMR263W, strain SAP30, hits give low values
# [73] = locus YNL128W, strain TEP1, hits give low values
# [74] = locus YNL153C, strain GIM3, hits give low values
# [75] = locus YPL241C, strain CIN2, hits give low values
smiles,measurement,setting,value
CC1C/C(=N/Nc2ccc(Br)cc2)c2cc(Cl)ccc2S1(=O)=O (stereo not drawn),normalized growth,[1],1.01
same,normalized growth,[2],0.996
same,normalized growth,[3],0.989
same,normalized growth,[4],0.999
same,normalized growth,[5],0.995
same,normalized growth,[6],0.997
same,normalized growth,[7],1
same,normalized growth,[8],0.988
same,normalized growth,[9],0.992
same,normalized growth,[10],0.986
same,normalized growth,[11],0.888
same,normalized growth,[12],0.998
same,normalized growth,[13],1
same,normalized growth,[14],0.986
same,normalized growth,[15],0.895
same,normalized growth,[16],0.82
same,normalized growth,[17],0.895
same,normalized growth,[18],0.991
same,normalized growth,[19],0.992
same,normalized growth,[20],0.998
same,normalized growth,[21],0.732 (active)
same,normalized growth,"locus YFR028C, strain CDC14, hits give low values",0.991
same,normalized growth,[22],0.893
same,normalized growth,[23],0.93
same,normalized growth,[24],0.397 (active)
same,normalized growth,[25],0.462 (active)
same,normalized growth,[26],0.647
same,normalized growth,[27],0.793
same,normalized growth,[28],0.728
same,normalized growth,[29],1
same,normalized growth,[30],0.8
same,normalized growth,[31],1
same,normalized growth,[32],0.801
same,normalized growth,[33],0.99
same,normalized growth,[34],0.783
same,normalized growth,[35],0.804
same,normalized growth,[36],0.906
same,normalized growth,[37],0.911
same,normalized growth,[38],0.9
same,normalized growth,[39],0.98
same,normalized growth,[40],0.92
same,normalized growth,[41],0.885
same,normalized growth,[42],0.848
same,normalized growth,[43],0.763
same,normalized growth,[44],0.841
same,normalized growth,[45],0.995
same,normalized growth,[46],0.903
same,normalized growth,[47],0.982
same,normalized growth,[48],0.984
same,normalized growth,[49],0.837
same,normalized growth,[50],0.987
same,normalized growth,[51],0.908
same,normalized growth,[52],0.992
same,normalized growth,[53],0.986
same,normalized growth,[54],0.667
same,normalized growth,[55],0.99
same,normalized growth,[56],0.8
same,normalized growth,[57],0.507 (active)
same,normalized growth,[58],0.839
same,normalized growth,[59],0.879
same,normalized growth,[60],0.998
same,normalized growth,[61],0.868
same,normalized growth,[62],0.854
same,normalized growth,[63],0.855
same,normalized growth,[64],0.988
same,normalized growth,[65],0.879
same,normalized growth,[66],0.995
same,normalized growth,"locus YPR106W, strain ISR1, hits give low values",0.998
same,normalized growth,[67],0.992
same,normalized growth,[68],0.994
same,normalized growth,[69],0.994
CC1C/C(=N/Nc2ccc(Br)cc2)c2cc(Cl)ccc2S1 (stereo not drawn),normalized growth,[1],0.535 (active)
same,normalized growth,[2],0.485 (active)
same,normalized growth,[3],0.429 (active)
same,normalized growth,[4],0.497 (active)
same,normalized growth,[5],0.58 (active)
same,normalized growth,[6],0.525 (active)
same,normalized growth,[7],0.396 (active)
same,normalized growth,[8],0.458 (active)
same,normalized growth,[9],0.598 (active)
same,normalized growth,[10],0.546 (active)
same,normalized growth,[11],0.161 (active)
same,normalized growth,[12],0.703 (active)
same,normalized growth,[13],0.333 (active)
same,normalized growth,[14],0.931
same,normalized growth,[15],0.146 (active)
same,normalized growth,[16],0.166 (active)
same,normalized growth,[17],0.213 (active)
same,normalized growth,[18],0.434 (active)
same,normalized growth,[19],0.404 (active)
same,normalized growth,[20],0.433 (active)
same,normalized growth,[21],0.124 (active)
same,normalized growth,[22],0.187 (active)
same,normalized growth,[23],0.215 (active)
same,normalized growth,[24],0.125 (active)
same,normalized growth,[25],0.193 (active)
same,normalized growth,[26],0.192 (active)
same,normalized growth,[27],0.277 (active)
same,normalized growth,[28],0.0907 (active)
same,normalized growth,[29],0.409 (active)
same,normalized growth,[30],0.15 (active)
same,normalized growth,[31],0.318 (active)
same,normalized growth,[32],0.168 (active)
same,normalized growth,[33],0.343 (active)
same,normalized growth,[34],0.117 (active)
same,normalized growth,[35],0.224 (active)
same,normalized growth,[36],0.198 (active)
same,normalized growth,[37],0.185 (active)
same,normalized growth,[38],0.187 (active)
same,normalized growth,[39],0.498 (active)
same,normalized growth,[40],0.182 (active)
same,normalized growth,[41],0.235 (active)
same,normalized growth,[42],0.128 (active)
same,normalized growth,[43],0.0605 (active)
same,normalized growth,[44],0.151 (active)
same,normalized growth,[45],0.644 (active)
same,normalized growth,[46],0.163 (active)
same,normalized growth,[47],0.519 (active)
same,normalized growth,[48],0.265 (active)
same,normalized growth,[49],0.141 (active)
same,normalized growth,[50],0.383 (active)
same,normalized growth,[51],0.194 (active)
same,normalized growth,[52],0.624 (active)
same,normalized growth,[53],0.369 (active)
same,normalized growth,[54],0.114 (active)
same,normalized growth,[55],0.529 (active)
same,normalized growth,[56],0.158 (active)
same,normalized growth,[57],0.12 (active)
same,normalized growth,[58],0.158 (active)
same,normalized growth,[59],0.187 (active)
same,normalized growth,[60],0.303 (active)
same,normalized growth,[61],0.147 (active)
same,normalized growth,[62],0.126 (active)
same,normalized growth,[63],0.131 (active)
same,normalized growth,[64],0.385 (active)
same,normalized growth,[65],0.208 (active)
same,normalized growth,[66],0.41 (active)
same,normalized growth,[67],0.9
same,normalized growth,[68],0.545 (active)
same,normalized growth,[69],0.644 (active)
Cc1nc2n(c(=O)c1CCN1CCC(c3noc4cc(F)ccc34)CC1)CCCC2,normalized growth,[70],0.998
same,normalized growth,"locus YAL040C, strain CLN3, hits give low values",1.02
same,normalized growth,"locus YCL061C, strain MRC1 (second series), hits give low values",1.01
same,normalized growth,[71],1
same,normalized growth,"locus YDR363W, strain ESC2, hits give low values",0.988
same,normalized growth,"locus YER002W, strain NOP16, hits give low values",1
same,normalized growth,"locus YGR229C, strain SMI1, hits give low values",1
same,normalized growth,[72],1
same,normalized growth,"locus YMR307W, strain GAS1, hits give low values",1.02
same,normalized growth,[73],1.03
same,normalized growth,[74],1.01
same,normalized growth,"locus YNL175C, strain NOP13, hits give low values",1.01
same,normalized growth,"locus YNL197C, strain WHI3, hits give low values",1.01
same,normalized growth,"locus YNL224C, strain SQS1, hits give low values",1
same,normalized growth,"locus YOR083W, strain WHI5 (second series), hits give low values",1
same,normalized growth,[75],1
Cc1cc(CN2CC(C)OC(C)C2)cc(C)c1O (stereo not drawn),normalized growth,[70],1.01
same,normalized growth,"locus YBR229C, strain ROT2, hits give low values",1.01
same,normalized growth,[8],1.09
same,normalized growth,[71],1.08
same,normalized growth,"locus YEL061C, strain CIN8, hits give low values",0.997
same,normalized growth,"locus YGR078C, strain PAC10, hits give low values",1.02
same,normalized growth,[25],1.03
same,normalized growth,"locus YHR087W, strain rtc3, hits give low values",0.976
same,normalized growth,"locus YJR043C, strain POL32, hits give low values",1.03
same,normalized growth,"locus YJR075W, strain HOC1, hits give low values",1
same,normalized growth,"locus YKL190W, strain CNB1, hits give low values",0.974
same,normalized growth,"locus YLR039C, strain RIC1, hits give low values",1.05
same,normalized growth,"locus YLR058C, strain SHM2 (second series), hits give low values",0.991
same,normalized growth,"locus YLR085C, strain ARP6, hits give low values",1.03
same,normalized growth,"locus YLR262C, strain YPT6, hits give low values",0.954
same,normalized growth,"locus YML094W, strain GIM5, hits give low values",0.996
same,normalized growth,"locus YMR219W, strain ESC1, hits give low values",0.997
same,normalized growth,[72],1.05
same,normalized growth,[73],0.988
same,normalized growth,[74],1.04
same,normalized growth,"locus YNL298W, strain CLA4 (second series), hits give low values",1.02
same,normalized growth,"locus YNL322C, strain KRE1, hits give low values",0.994
same,normalized growth,"locus YNR030W, strain Alg12, hits give low values",0.992
same,normalized growth,"locus YOL006C, strain TOP1, hits give low values",0.975
same,normalized growth,"locus YPL055C, strain LGE1, hits give low values",1.01
same,normalized growth,[75],1.03
same,normalized growth,"locus YPR135W, strain CTF4, hits give low values",1.04
